First the molecules themselves.
B1: PhoQ; a variant is named by its letters at X, in order, P23837 (parent)
chain: MKKLLRLFFPLSLRVRFLLATAAVVLVLSLAYGMVALIGYSVSFDKTTFRLLRGESNLFYTLAKWENNKLHVELPENIDKQSPTMTLIYDENGQLLWAQRDVPWLMKMIQPDWLKSNGFHEIEADVNDTSLLLSGDHSIQQQLQEVREDDDDAEMTHSVAVNVYPATSRMPKLTIVVVDTIPVELKSSYMVWSWFIYVLSANLLLVIPLLWVAAWWSLRPIEALAKEVRELEEHNRELLNPATTRELTSLVRNLNRLLKSERERYDKYRTTLTDLTHSLKTPLXXLQXXLRSLRSEKMSVSDAEPVMLEQISRISQQIGYYLHRASMRGGTLLSRELHPVAPLLDNLTSALNKVYQRKGVNISLDISPEISFVGEQNDFVEVMGNVLDNACKYCLEFVEISARQTDEHLYIVVEDDGPGIPLSKREVIFDRGQRVDTLRPGQGVGLAVAREITEQYEGKIVAGESMLGGARMEVIFGRQHSAPKDE

Whole data set: some 140,000 sequences, median “enrichment ratio after two sorts for PhoP signalling” near 0, cut for the highest 2% near 11. Many of the other results were omitted from the sample, so the highest values are more common in it than they were.

This experiment covers variants of B1. Briefly: enrichment ratio after two sorts for PhoP signalling (ratio (wild type AVST 3.29)); higher = more functional. As to conditions: with PhoP (E. coli).
With FPSQ, the enrichment ratio was no more than 0.25. For the variant YFHS, the enrichment ratio is no more than 0.25.

For the variant HESK, the enrichment ratio was no more than 0.25. In the case of QHDK, the enrichment ratio is no more than 0.25. Next, QHDG: 110; QHDA: 10.1; THDI: no more than 0.25. On to PHDG, for which the enrichment ratio is no more than 0.25. As to QHRM, the enrichment ratio is no more than 0.25. The figure for THDG is no more than 0.25. The figure for QHDS is 29.2. With QHDI, the enrichment ratio turned out to be 19.6. The figure for QHGM is no more than 0.25; for NHDI it is no more than 0.25; for QHDM it is 19.5. Next, LMVM: no more than 0.25; EFMR: no more than 0.25; LCAK: no more than 0.25. Next, IKYG: no more than 0.25.

With AISC, the enrichment ratio was 9.79. The figure for SAFV is no more than 0.25; for AGNI it is no more than 0.25; for PWYG it is no more than 0.25. For the variant YQLM, the enrichment ratio was 17.7.

WILM: the enrichment ratio was no more than 0.25.

In the case of YQLA, the enrichment ratio is no more than 0.25. As for YQNS, the enrichment ratio was no more than 0.25. The figure for WEGM is no more than 0.25; for WFLM it is no more than 0.25; for WELM it is 17.4. Take YQNY: the enrichment ratio was no more than 0.25. Turning to WELF, the enrichment ratio is no more than 0.25. Regarding YQNA, the enrichment ratio came to 14.6. Consider YQWM, for which the enrichment ratio is no more than 0.25. Next, WQLM: 15.8; QISH: 7.86. The figure for FCVP is no more than 0.25; for NSRA it is 0.539; for NGWY it is no more than 0.25. Turning to VQWA, the enrichment ratio is no more than 0.25.

Turning to SQLM, the enrichment ratio amounted to 21.3.

In the case of DPLM, the enrichment ratio was no more than 0.25. Next, NQLM: 6.38; TQLM: 22.7; EQLM: no more than 0.25. For KYLM, the enrichment ratio is no more than 0.25. Next, MPQH: no more than 0.25; KFKS: no more than 0.25. Consider TDIN, for which the enrichment ratio was no more than 0.25. Next, LAGL: no more than 0.25. The figure for SWST is no more than 0.25. The figure for DQAN is no more than 0.25; for AHCY it is 12.7; for THCY it is 1.87.

In the case of AMCY, the enrichment ratio was 25.2. The figure for VLCY is no more than 0.25; for NHCY it is no more than 0.25; for NMCY it is no more than 0.25.

On to SYHH, for which the enrichment ratio amounted to 0.299. Regarding IIEM, the enrichment ratio was no more than 0.25. As for KTPQ, the enrichment ratio is no more than 0.25. In the case of MTSW, the enrichment ratio was no more than 0.25. With AFCE, the enrichment ratio is no more than 0.25. Next, AFVG: 4.66; AFMG: 19.5; AFAG: no more than 0.25.

Consider AFCI, for which the enrichment ratio is no more than 0.25. Next, AFCG: 11.4; SDVD: no more than 0.25; FQFY: no more than 0.25. Next, YCFT: no more than 0.25; QDDD: no more than 0.25; NLAY: no more than 0.25. With GAMS, the enrichment ratio is no more than 0.25.

TPSS: the enrichment ratio was no more than 0.25. Next, MNLA: no more than 0.25; GNLC: 4.14. Next, KCLC: no more than 0.25; MCLC: 1.65; MNLC: 11.7.

On to TNLC, for which the enrichment ratio turned out to be 13.5.

Turning to RMKH, the enrichment ratio was no more than 0.25. The figure for FPFY is no more than 0.25; for FYFF it is no more than 0.25. On to FHQK, for which the enrichment ratio was no more than 0.25. ANIH: the enrichment ratio is no more than 0.25. The figure for TGIH is no more than 0.25; for AGIH it is 16.3. Consider YTIH, for which the enrichment ratio was no more than 0.25.

On to ATIH, for which the enrichment ratio was determined as 25.3.

Take ADIH: the enrichment ratio is no more than 0.25. For the variant HART, the enrichment ratio is no more than 0.25. Next, AISF: 13.4; WISF: no more than 0.25.

For AKSF, the enrichment ratio was determined as 2.49.

For AQSF, the enrichment ratio stood at 11.9.

Take AQHF: the enrichment ratio was no more than 0.25. As to ADSF, the enrichment ratio was no more than 0.25.

Regarding PMKN, the enrichment ratio is no more than 0.25. SCIV: the enrichment ratio was determined as 1.12. Next, RQQH: no more than 0.25; TGCA: 19.8.

For AGGM, the enrichment ratio is no more than 0.25. For the variant TGCE, the enrichment ratio came out at 24.6. Next, GGCE: no more than 0.25; RGCA: no more than 0.25. Consider AGWM, for which the enrichment ratio was no more than 0.25. RQKH: the enrichment ratio was no more than 0.25. Next, GGCA: 6.15; RGCE: no more than 0.25; AGCK: 16.1. The figure for RQKI is 19.2; for GKAG it is no more than 0.25; for TPNE it is no more than 0.25. The figure for EIDL is no more than 0.25; for VTQY it is no more than 0.25; for KAGG it is no more than 0.25.

With SNFF, the enrichment ratio is no more than 0.25. The figure for AGDI is no more than 0.25; for AGCA it is 15.

Take TGVY: the enrichment ratio was 2.88. The figure for AGVA is 1.62.

For AGCV, the enrichment ratio was 23.6. For AGWI, the enrichment ratio was no more than 0.25. Consider TGCK, for which the enrichment ratio was determined as 37.2. Next, GGCK: no more than 0.25; AGVY: 18.3; AGDH: no more than 0.25. The figure for RGCK is no more than 0.25. As to TGCV, the enrichment ratio stood at 7.81. As to IEAT, the enrichment ratio is no more than 0.25. The figure for WPAK is no more than 0.25; for GFQM it is no more than 0.25.

As to YNLK, the enrichment ratio is no more than 0.25. The figure for DYIY is no more than 0.25.

For KRVH, the enrichment ratio is no more than 0.25.

On to PCSH, for which the enrichment ratio is no more than 0.25. Next, ESFE: no more than 0.25; QFHQ: no more than 0.25; GIIK: no more than 0.25. For IAHY, the enrichment ratio was no more than 0.25. As to VMDH, the enrichment ratio was no more than 0.25. Next, TGCM: 16.3; AGCL: 15.2. For the variant QGCM, the enrichment ratio was found to be 1.34.

Turning to AHQM, the enrichment ratio is no more than 0.25. With AGQM, the enrichment ratio is 15.8. As to YWCL, the enrichment ratio is no more than 0.25. As to AGCE, the enrichment ratio is 6.71. Next, AGWL: no more than 0.25; AGCI: 14; AGCS: 10.8. With RGCM, the enrichment ratio is no more than 0.25. On to AKQM, for which the enrichment ratio is no more than 0.25. For the variant YRSY, the enrichment ratio is no more than 0.25.
